Measured values reported in PubChem BioAssay AID624305 (National Center for Advancing Translational Sciences (NCATS), 2012).
Results filed as inconclusive are left out. Calls of active or inactive are those of the source. The call rests on the fitted dose curve; in most records, active means well fitted activation curve with a large enough effect; inconclusive means small, poorly fitted or top-dose-only effect; inactive means no such curve, though single readings can be large or run the other way.

Assay: qHTS assay for re-activators of p53 using a Luc reporter: Hit Validation; further: nearly all actives have a fitted effect of over 75% in size; on activation: 0% is about no effect
Conditions: p53-responsive luciferase reporter cells, luminescence, H1299 line expressing heat-sensitive Ala138Val p53; series mostly up to 46.1 µM; activation: at the top concentration
In short: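 Hit confirmation with a 1:5 dilution series, at 37 deg C for 24 hrs, in H1299 cells co-expressing temperature-sensitive p53-A138V and p53-responsive luciferase. Nocodazole served as control; luminescence read after 10 min with detection reagent.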
Potency means the concentration at half of the fitted maximal effect.

activation, inactive:
Oc1c(CN2CCOCC2)cc(COCc2ccccc2)c2cccnc12 28.6%
O=C(NNC(=S)NC1CCCCC1)c1cccs1 0%
O=C(COC(=O)c1cc2ccccc2oc1=O)Nc1cccc(S(=O)(=O)N2CCCCCC2)c1 37.5%
CCOc1cc(S(=O)(=O)NC2CCCCCC2)ccc1F -12.5%
COc1nnc(-c2ccc(C)c(S(=O)(=O)N(C)C)c2)c2ccccc12 -20.3%
CCOP(=O)(OCC)C(NC(=O)Nc1ccccc1)C(N)=O (stereo not drawn) -4.69%
Cc1ccc(NC(=O)CCN2C(=O)c3cccc([N+](=O)[O-])c3C2=O)c(Br)c1 38%
C/C(=N\OCC(=O)NC12CC3CC(CC(C3)C1)C2)c1cc2ccccc2o1 3.65%
CCOC(=O)c1c(NC(=O)C2COc3ccccc3O2)sc2c1CCN(Cc1ccccc1)C2 (stereo not drawn) -4.69%
CCOc1ccc(-c2cnc3ccccc3n2)cc1 -85.9%
Cc1ccc(C(=O)NC2CC2)cc1S(=O)(=O)N1CCOCC1 12.5%
CCn1c(=N)n(CCOc2ccc(OC)cc2)c2ccccc21 -8.85%
Cn1ncc([N+](=O)[O-])c1C(=O)Nc1ccc(C2CCCCC2)cc1 24%
CCCN1C(=O)SC(CC(=O)Nc2ccccc2C)C1=O (stereo not drawn) 12.4% [at 9.22 µM]
COc1ccc(CCC(=O)NC(C)C2CCCO2)cc1 (stereo not drawn) -26%

Potency, active:
Cc1ccc(C)c(C(=O)COC(=O)c2n[nH]c3ccccc23)c1 18.4 µM
CC(=O)Oc1ccc(Cl)cc1/C=C/c1ccc2ccccc2n1 4.61 µM
Cc1ccc(NC(=O)c2ccc3nc[nH]c3c2)cc1C 23.1 µM
